# Where a name gives a salt, the structure may show the parent alone.
# Tested on: S. cerevisiae AD1-9 (efflux-pump deficient), vegetative growth in YPD; in the data active = 2 or more and inactive = the rest
# Assay: growth sensitivity score (doubling time z-score vs DMSO controls); higher = slower growth, strongly negative scores also mark growth inhibition (complete suppression), active = hit call of the paper
# Summary of the method: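 Optical density of Saccharomyces cerevisiae cultures in microtiter plates was followed every 15 min for 24 hours after seeding at an OD600 of 0.065. Eight solvent-only wells were run per experiment. Growth sensitivity scores were found by subtracting the solvent-only mean from the compound mean and dividing by the solvent-only standard deviation.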
row,SMILES,growth sensitivity score
1,"CNCC[C@H](Oc1cccc2ccccc12)c1cccs1 [Duloxetine hydrochloride] (stock concentration (mM, diluted 1:100): 8.9)",33.3 (active)
2,"COC(=O)C1=C(C)NC(C)=C(C(=O)OCC(C)C)C1c1ccccc1[N+](=O)[O-] (stereo unspecified) [Nisoldipine] (stock concentration (mM, diluted 1:100): 10)",89.2 (active)
3,"Nc1c2c(nc3ccccc13)CCCC2 [Tacrine hydrochloride] (stock concentration (mM, diluted 1:100): 9)",-5.79
4,"O=C1N(c2ccccc2)c2ccccc2C1(Cc1ccncc1)Cc1ccncc1 (stock concentration (mM, diluted 1:100): 10)",8.78 (active)
5,"CCCN[C@H]1CCc2nc(N)sc2C1 [Pramipexole] (stock concentration (mM, diluted 1:100): 10)",51 (active)
6,"O=C1CCc2ccc(OCCCCN3CCN(c4cccc(Cl)c4Cl)CC3)cc2N1 [Aripiprazole] (stock concentration (mM, diluted 1:100): 10)",18.5 (active)
7,"OC[C@H]1O[C@@H](n2cnc3c(N[C@H]4CCC[C@@H]4O)ncnc32)[C@@H](O)C1O (stereo partly specified) (stock concentration (mM, diluted 1:100): 10)",-0.69 (inactive)
8,"CN1CCCC(n2nc(Cc3ccc(Cl)cc3)c3ccccc3c2=O)CC1 (stereo unspecified) [Azelastine hydrochloride] (stock concentration (mM, diluted 1:100): 9.1)",11 (active)
9,"NC(N)=NC(=O)c1nc(Cl)c(N)nc1N (stock concentration (mM, diluted 1:100): 8.2)",4.88 (active)
10,"C[C@@H]1O[C@@H](OC[C@H]2O[C@@H](Oc3c(-c4ccc(O)c(O)c4)oc4cc(O)cc(O)c4c3=O)[C@H](O)[C@@H](O)[C@@H]2O)[C@H](O)[C@H](O)[C@H]1O [Rutin] (stock concentration (mM, diluted 1:100): 10)",0.28 (inactive)
11,"CC(C)(C#N)c1cc(Cn2cncn2)cc(C(C)(C)C#N)c1 [Anastrozole] (stock concentration (mM, diluted 1:100): 10)",-1.94 (inactive)
